The text below walks through data of the supplement of paper PMC11417369.

± gives the standard deviation of the averaged measurements. Over roughly 25,000 sequences, “ln(normalized median fluorescence intensity)” has its median near 7.9; the highest 2% begin near 11. The sample as a whole holds a higher share of the highest values than the screen did.

The test system of this test is PfAP2-I AP2 domain 3 (GST-tagged). Put plainly: gcPBM binding intensity (ln(normalized median fluorescence intensity)); higher = stronger DNA binding. The method, boiled down: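 Binding intensity is the highest Masliner-normalised natural-log median intensity over replicate spots in either probe orientation. To obtain it, GST-tagged P. falciparum DNA-binding domains made in E. coli were incubated for 1 h on an Agilent 4 × 180k array of primer-extended double-stranded 36-bp intergenic genomic probes plus negative controls. Detection used Alexa488 anti-GST antibody with scanning at 488 nm.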
For “ACATATACAAGACACACACACAACGTTTTAATAAAT [CACACA_site7017]”, the “gcPBM binding intensity (ln)” value turned out to be 8.12 ± 0.46.
On to ATATTATATCTAATCGTGCACAACTGTACATTTGTC, for which the “gcPBM binding intensity (ln)” value turned out to be 10.5 ± 0.12.
For “AAAAAAAATAAAAATATATATATATATATATAAATA [GTGCAC_negctrl_site676]”, the “gcPBM binding intensity (ln)” value was 7.82 ± 0.53.
Take “TGTGCCCAAAATTATGCACACACCTAAAATTAATTT [CACACA_site2914]”: the “gcPBM binding intensity (ln)” value stood at 10.3 ± 0.4.
With “CATTAAAATATGAGATGTACACAATATCTATTATAT [XGTACX_site4979]”, the “gcPBM binding intensity (ln)” value amounted to 7.82 ± 0.51.
Take “TAAATTAATACCTATGCACACATTTTTTTTTTTAAA [CACACA_site1238]”: the “gcPBM binding intensity (ln)” value was 8.32 ± 0.47.
As for “TAAATAAATAAAAATAGTACATAATTATTATTATTA [XGTACX_site4981]”, the “gcPBM binding intensity (ln)” value was 7.42 ± 0.22.
On to “TTTGTATTAAAAAAAAAAAAAAAAAAAATGAATAAA [TGCATGCA_negctrl_site292]”, for which the “gcPBM binding intensity (ln)” value came to 7.34 ± 0.41.
With “AGACATAAGATAATTACACACAATACATCCCTATAT [CACACA_site2227]”, the “gcPBM binding intensity (ln)” value was found to be 7.76 ± 0.57.
As for ATTTTATTTTATTAAGTGCAAAAAAAAAAAAAGAAA, the “gcPBM binding intensity (ln)” value was 10.2 ± 0.32.
Turning to “ATATTTTAATTATAAAGTACATAAAAATATATAAAC [XGTACX_site6705]”, the “gcPBM binding intensity (ln)” value is 7.92 ± 0.35.
Next, “TAGATATATAAATACACACACATACACAAAAAAAAA [CACACA_site7652]”: 8.21 ± 0.45.
For “AATGTAACAACTTTTTGTACTTAAGAAATAATAAAT [XGTACX_site3310]”, the “gcPBM binding intensity (ln)” value worked out at 7.64 ± 0.61.
Regarding “TTTTTTATTTAAAGTAGTACTTTTTAGAAAACAAAA [XGTACX_site6759]”, the “gcPBM binding intensity (ln)” value was determined as 7.68 ± 0.29.
For the sequence “AATTAATAAGAAAGGTGTACAGAAAAAAAAAAATAT [XGTACX_site2106]”, the “gcPBM binding intensity (ln)” value came to 8.46 ± 0.43.
Next, “CGAATAAATATATGTAGTACATGTTGTAGATAATTT [XGTACX_site1218]”: 8.01 ± 0.48.
Consider “TACTTCATATAATTAGCACACAATAATTTCTCATTT [CACACA_site2872]”, for which the “gcPBM binding intensity (ln)” value came out at 8.31 ± 0.45.
Turning to “TTTTTTTTTTTTTTTTGTACTTATAAAATAACATGT [XGTACX_site134]”, the “gcPBM binding intensity (ln)” value was found to be 8.13 ± 0.82.
On to “ATATGCACTCATTGTGCACACGCATATTACGAAAAG [CACACA_site2637]”, for which the “gcPBM binding intensity (ln)” value is 11 ± 0.35.
Take “TACTTATTTGATTGGGTGCATATATATAGTATGTAT [GTGCAC_site9845]”: the “gcPBM binding intensity (ln)” value is 11 ± 0.73.
Regarding TATATATATATATATGTGCACATATTTATATGTTTT, the “gcPBM binding intensity (ln)” value was found to be 9.85 ± 0.22.
As for ACACCTATAAATTAAGTGCATTTTTTTTGATGTTAT, the “gcPBM binding intensity (ln)” value was 9.45 ± 0.46.
Regarding AAATAGTTGTTAAAGGTGCACAATATGGATATAAGA, the “gcPBM binding intensity (ln)” value amounted to 11.5 ± 0.38.
Consider “AATTTTTTTTTTTTTTTTTTTTATATATGTGTGTGT [XGTACX_negctrl_site129]”, for which the “gcPBM binding intensity (ln)” value came to 7.59 ± 0.28.
Take “TTCATTAAATAGAACAAAATAATAATATAACAACAA [GTGCAC_negctrl_site116]”: the “gcPBM binding intensity (ln)” value amounted to 7.74 ± 0.53.
As for “ATAAAATATATATGCACACACATATATATTTCATAC [CACACA_site3547]”, the “gcPBM binding intensity (ln)” value was determined as 9.5 ± 0.14.
Take AGTATAAGCATTATTGTGCACATAATTATAATTTTT: the “gcPBM binding intensity (ln)” value was found to be 10.6 ± 0.53.
For the sequence “AATTTAATATAATGCACACATAAAAAAAAAAAATTC [CACACA_site1504]”, the “gcPBM binding intensity (ln)” value stood at 11 ± 0.61.
Regarding “AAAAAAAAAAAAAATTGTACATTAAATTAAAAGAAA [XGTACX_site8708]”, the “gcPBM binding intensity (ln)” value amounted to 7.88 ± 0.28.
Turning to TAATTAATTTATTAGTTGCACTGTACCATTAGAGTA, the “gcPBM binding intensity (ln)” value is 9 ± 0.11.
With “AATGCTATCATTAATGCACACATTTAAAATTAATAT [CACACA_site3548]”, the “gcPBM binding intensity (ln)” value turned out to be 11 ± 0.55.
Consider “ACTTATTTCGATATGTGTACTTAATATATATATTTA [XGTACX_site6616]”, for which the “gcPBM binding intensity (ln)” value was 7.89 ± 0.39.
For the sequence “TATAATATAATATATGCACACAAATATGTATATATG [CACACA_site8664]”, the “gcPBM binding intensity (ln)” value turned out to be 8.86 ± 0.085.
For the sequence “TTTTAGCTATTTTAATATAATGAAGCAAAAAATAAA [TGCATGCA_negctrl_site576]”, the “gcPBM binding intensity (ln)” value worked out at 7.82 ± 0.085.
As to “AGAAAAAAAAAAAAAAAAAAAAAATTGAATATATAT [TGCATGCA_negctrl_site55]”, the “gcPBM binding intensity (ln)” value worked out at 7.67 ± 0.81.
As to “ATGGATTATACGTGCACACATATATACCAATAAATA [CACACA_site4524]”, the “gcPBM binding intensity (ln)” value was 11.2 ± 0.22.
As to “TAAATTATAACGTGCACACATATTTAAAATGAAATG [CACACA_site2820]”, the “gcPBM binding intensity (ln)” value was 11.3 ± 0.23.
Next, “AAAAATAAAAAAAAATTAAAATATATATATTTTGTT [TGCATGCA_negctrl_site102]”: 7.49 ± 0.67; “AGTGCATAATATTTATGTACGTATCACATATATTTT [XGTACX_site5166]”: 11.3 ± 0.83.
ATTCTTAAAAAATAAGTGCAAAATAATTAAATAAAT: the “gcPBM binding intensity (ln)” value came out at 10.23 ± 0.014.
As for “GAAAAAAAAATATCTTGTACTTACATAACTATTGGT [XGTACX_site5326]”, the “gcPBM binding intensity (ln)” value was 7.61 ± 0.5.
As for “AAGGAGAAATATTGCACACGTGCAAAATGGTATGAG [CACACA_site259]”, the “gcPBM binding intensity (ln)” value was 11.1 ± 0.35.
“TTTTTTTAATAGTGTGCACACAATATACAGAAAAAA [CACACA_site8399]”: the “gcPBM binding intensity (ln)” value turned out to be 10.1 ± 0.11.
For “ATGCACTCATTGTGCACACGCATATTACGAAAAGAA [CACACA_site2638]”, the “gcPBM binding intensity (ln)” value came to 10.6 ± 0.18.
For “AATTTTTTATTCTTTGCATGTCATCATATATAATAT [TGCATGCA_site549]”, the “gcPBM binding intensity (ln)” value is 8.12 ± 0.69.
“AGAAAAATAAACAAATGTACAAATTATTACTATATA [XGTACX_site1087]”: the “gcPBM binding intensity (ln)” value turned out to be 7.63 ± 0.34.
In the case of “CACAAAATAAATTAAACACACAACATCATAGATGTA [CACACA_site4619]”, the “gcPBM binding intensity (ln)” value amounted to 7.21 ± 0.54.
